# Test results reported in the supplement of paper PMC6555819.
# Assays:
# Assay in all cases: PBM binding z-score (relative to random genomic background probes); higher = stronger binding; sequences stand for … in GC…GCGATTGACAGCGTAGAATGAAGG
# [1] = test system: PPARg:RXRa DBDmut IVT, anti-RXR (DBD mutation: RXRa K156A/R161A, NR concentration 270 nM, RXRa partner concentration 90 nM)
# How it was run: (§1)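 Binding z-scores take random background probes as their reference. They come from custom Agilent 4×180K protein-binding microarrays incubated 1 h with ligand-free nuclear receptor dimers, with antibodies against each partner (one per run) detecting binding. Scanned fluorescence was regression-normalized.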
# [2] = test system: PPARg:RXRa IVT, anti-PPARg (NR concentration 270 nM, RXRa partner concentration 90 nM)
# How it was run: as §1
# [3] = test system: PPARg DBDmut:RXRa IVT, anti-PPARg (DBD mutation: PPARg1 K132A/R137A, NR concentration 270 nM, RXRa partner concentration 90 nM)
# How it was run: as §1
# [4] = test system: PPARg DBDmut IVT, anti-PPARg (DBD mutation: PPARg1 K132A/R137A, NR concentration 270 nM)
# How it was run: as §1
# [5] = test system: PPARg homodimer (NR concentration 180 nM)
# How it was run: as §1
# [6] = test system: PXR:RXRa (NR concentration 270 nM, RXRa partner concentration 90 nM)
# How it was run: as §1
# [7] = test system: PXR homodimer (NR concentration 270 nM)
# How it was run: as §1
# [8] = test system: RARa:RXR (NR concentration 270 nM, RXRa partner concentration 90 nM)
# How it was run: as §1
# [9] = test system: RARa homodimer (NR concentration 270 nM)
# How it was run: as §1
# [10] = test system: RARb:RXRa (NR concentration 270 nM, RXRa partner concentration 90 nM)
# How it was run: as §1
# [11] = test system: RARb homodimer (NR concentration 270 nM)
# How it was run: as §1
# [12] = test system: RARg:RXRa (NR concentration 270 nM, RXRa partner concentration 90 nM)
# How it was run: as §1
# [13] = test system: RARg homodimer (NR concentration 270 nM)
# How it was run: as §1
# [14] = test system: RXRa DBDmut IVT, anti-RXR (DBD mutation: RXRa K156A/R161A, NR concentration 90 nM)
# How it was run: as §1
# [15] = test system: RXRa homodimer (NR concentration 180 nM)
# How it was run: as §1
# [16] = test system: THRa:RXRa (NR concentration 90 nM, RXRa partner concentration 90 nM)
# How it was run: as §1
# [17] = test system: THRa homodimer (NR concentration 90 nM)
# How it was run: as §1
# [18] = test system: VDR homodimer (NR concentration 270 nM)
# How it was run: as §1
Sequence,PBM binding z-score [1],PBM binding z-score [2],PBM binding z-score [3],PBM binding z-score [4],PBM binding z-score [5],PBM binding z-score [6],PBM binding z-score [7],PBM binding z-score [8],PBM binding z-score [9],PBM binding z-score [10],PBM binding z-score [11],PBM binding z-score [12],PBM binding z-score [13],PBM binding z-score [14],PBM binding z-score [15],PBM binding z-score [16],PBM binding z-score [17],PBM binding z-score [18]
CCGACTGGGGGAAGGTTACCATAACGCACAGCCA,0.717,2.1,0.867,1.69,0.69,0.63,0.357,0.802,0.511,1,0.998,1.06,1.02,-0.37,1.02,1.1,0.107,0.178
ATCTCTAAGTAAAGTTCAGTGAAAGATCGATAGA,0.19,0.648,1.26,1.06,1.44,2.03,1.8,1.34,1.77,2.63,2.32,1.98,2.42,1.71,1.26,0.85,-0.131,2.32
CCTACGGGGCCAAAAAGGTCATTGATGCCGATAA,0.493,1.52,-1.13,-0.859,2.87,5.34,9.18,5.07,0.847,4.26,4.54,5.07,4.8,1.23,5.09,3.44,0.423,3.98
AGTCAAAGTTCATCTAGGTAATGTAAGATATGCT,1.01,3.31,1.3,1.47,2.6,5.28,6.34,3.72,1.8,4.94,3.87,5.56,6.17,4.52,4.6,2.92,0.21,5.21
CGAACTAGGTTAGAACAGGACAGTGAAGGATGAT,5.02,4.21,0.977,0.101,0.487,-0.0109,-0.256,0.212,-0.0731,0.527,0.456,0.384,0.607,0.0179,0.171,1.92,-0.166,-0.137
GAGACTGGGGCAAAGCAGGTTACCATAAGGTTGG,5.26,5.09,0.833,0.122,1.16,0.725,0.197,1.26,-0.331,1.14,1.54,0.842,0.776,-0.396,0.474,3.14,0.644,-0.202
TCATATTGGTAAAGGTGAAAGTCGAACGATATGA,1.58,1.69,0.994,1.2,1.15,0.712,-0.162,1.25,0.406,1.94,1.33,1.28,0.994,0.405,1.79,1.08,-0.164,-0.179
TGTCAAAGTTCAAAGGTAACGTACGTATCCACAC,0.385,4.52,2.01,1.18,3.53,5.63,3,6.3,1.11,4.92,3.77,6.34,5.94,4.49,6.98,2.98,0.0494,4.29
CGTTAAAGTTCAACTAAGGTAACGTAAAGCACGC,0.607,1.7,1.25,1.18,2.84,5.26,3.31,3.9,1.26,5.17,4.09,5.55,6.33,4.8,4.25,5.26,1.68,3.94
TGAATGAGGTTAAAGATCAGGTAACGTGGCGTCG,2.2,3.62,0.604,0.742,0.811,2.19,0.0433,3.18,0.33,2.01,0.893,2.55,1.38,0.98,3.9,3.29,1.42,0.674
GCTGCTAGGTCAGGTTGGTCAGCGAACGGGTACG,2.7,2.09,0.222,-1.25,0.933,0.281,-0.36,0.76,-0.581,3.31,2.73,2.68,4.03,0.514,1.11,1.8,0.422,0.896
TCATATAGGTAAAAGGTGAAAGTGGGTGTGGTAA,5.36,5.24,0.898,1.26,2.63,2.31,1.28,3.5,2.39,2.22,2.35,2.16,1.01,1.87,3.15,2.07,1.12,0.877
CCTAGTTGGTCAGGGTCACACACGCTATAGGTAC,1.32,2.77,0.391,0.0582,2.15,3.91,1.38,4.76,1.57,3.43,3.88,4.11,3.38,1.6,4.93,3.63,2.49,2.69
GCTATTAGTTGAAAGGGCAACCAAATGATTCTCG,0.461,1.15,0.444,0.602,0.903,0.803,0.104,1.48,0.766,2.13,2.12,1.54,1.36,1,1.26,0.682,-0.397,0.22
AGTCAAAGTTCAGGACGAGTTAACGTAAAGCACG,-0.151,1.53,0.0233,0.458,1.18,3.59,1.43,2.4,1.1,4.21,3.1,4.4,4.71,2.71,3.19,2.57,0.422,2.59
TCTTGTAGATCAAAGGGTAAGAAAGCCGAAGCCT,1.69,1.86,-0.0494,-0.151,-0.138,0.0425,-0.478,0.483,-0.0812,0.507,-0.068,0.11,-0.178,0.629,0.585,-0.022,-0.878,-0.525
AGTCAAAGTTGACTAGGTAACGTAAGATTCAGCT,1.93,2.8,0.549,0.744,-0.383,-0.11,-0.595,0.0496,-0.0612,1.13,0.0886,0.519,0.771,0.028,0.242,0.477,-0.555,-0.638
GGAACGAGGGCAAGTTGATAGCGGAGTTTGATGG,3.78,2.64,-0.0734,-0.677,0.26,0.392,0.189,0.406,-0.36,2.53,1.43,1.28,1.74,2.31,0.823,1.13,0.118,1.73
CCTAGCAGGCCATTCTGGGTCACTCAAGGCTTGA,3.36,3.51,-0.645,-1.57,0.115,1.61,-0.27,1.71,-0.611,1.75,2.48,1.3,1.75,0.405,1.14,4.1,0.668,0.435
CGAACTAGGTCATTGACGGGACAGTGAATAGTAA,8.12,8.13,2.44,0.8,1.5,1.15,0.012,1.98,0.192,3.63,2.6,4.41,4.35,2.41,2.61,2.63,0.664,0.927
CCAGACAGGTGAAAGGTAAGTCAGTCTGGTACGC,2.21,2.43,-0.386,-0.609,0.848,0.517,-0.131,1.06,0.44,1.14,0.843,1.2,0.478,0.066,1.68,0.828,0.0448,0.0335
CCTCGGATGACAACAGGAGGTCAGAGCTGCCAGA,-0.191,-0.245,0.202,-0.797,1.63,1.72,0.385,2.22,1.58,2.02,3,2.24,1.91,-0.48,2.01,1.92,0.407,0.749
CCGACTGGGGCAAGGTTAACATAACGCACAGCCA,3.28,3.69,0.246,-0.475,0.856,0.52,-0.244,0.896,0.086,1.74,1.47,1.3,1.3,-0.45,1.38,1.37,-0.033,0.172
AGAACGAGGGTAATGAGTTGATAGCACGGGTGGC,1.74,1.31,-0.702,-0.588,-0.465,0.134,1.17,-0.279,-0.76,0.509,-0.134,0.312,0.371,0.405,0.5,-0.0331,-0.615,1.53
TCTTGTAGATCAAGCAGGTTAGGAAAGCCTGAGT,1.57,0.595,0.172,-0.0543,-0.235,-0.00169,0.0817,0.204,-0.0735,-0.0169,0.012,-0.289,-0.589,0.37,-0.0446,0.0299,-0.467,0.231
CCTCGGAGGACAACAGGAGGGCAGAGCTGCCAGA,-0.405,-0.306,-2.18,-1.69,-0.00297,-0.394,-0.631,-0.517,-0.328,1.73,1.42,0.94,2.08,-0.00274,-0.287,0.794,-0.458,-0.448
CGAACTAGGGCATTGACAGGACAGTGAATAGTAA,6.82,6.53,1.42,0.993,0.464,-0.229,-0.0482,-0.297,0.262,1.14,0.812,1.07,1.13,0.467,0.388,0.559,-0.0936,0.137
GGAACGAGGGCAAGTTGATCGCAGAGTTTGATGG,3.49,2.88,0.162,-0.887,-0.254,0.576,-0.0478,0.607,-0.361,2.51,1.5,1.49,1.89,2.28,0.723,1.2,-0.251,1.58
ACAGACATGTGAGTGAAGGTAACTCAGCTGGACG,-0.459,-0.467,-0.0972,-0.0853,-0.419,-0.554,-0.383,-0.531,-0.221,-0.157,-0.584,0.0591,0.117,-0.191,0.317,-0.00314,-0.488,-0.512
